Source: PubChem BioAssay AID1159580 (chemical genetic matrix, 2015)
In all, about 5,500 compounds went through this assay and about 2,000 (36%) were called active. Another 18% or so got no clear call; they are omitted. No stated cut-off is given here; in the data, active means normalized growth mostly below about 0.91 (no sharp cut-off); inconclusive means no clear call, values can overlap the other calls; inactive means mostly above about 0.92. The list shows a part of the results.

Experiment: chemical genetic growth profiling, strain panel (AID 1159580);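 further: tested at 20 µM; growth read once vehicle control cultures reached saturation at 30 °C; 1 = growth at the plate median or of vehicle wells; lower values mean less growth of the strain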
Conditions: S. cerevisiae deletion strains, growth OD

Measured: normalized growth

CC(=O)OC[C@H]1O[C@@H](Oc2cc(OC(C)=O)c3c(=O)cc(-c4ccc(OC(C)=O)cc4)oc3c2)[C@H](OC(C)=O)[C@@H](OC(C)=O)[C@@H]1OC(C)=O
inactive: locus YAL021C, strain ccr4, hits give low values 1.04 | locus YAL026C, strain drs2, hits give low values 1 | locus YAL030W, strain snc1, hits give low values 1.01 | locus YBL061C, strain skt5, hits give low values 0.981 | locus YBR009C, strain hhf1, hits give low values 0.998 | locus YBR023C, strain chs3, hits give low values 0.999 | locus YBR171W, strain sec66, hits give low values 0.981 | locus YBR231C, strain swc5, hits give low values 0.955 | locus YBR279W, strain paf1, hits give low values 0.997 | locus YCL011C, strain gbp2, hits give low values 1 | locus YCL016C, strain dcc1, hits give low values 1.06 | locus YCL069W, strain vba3, hits give low values 0.979 | locus YCR088W, strain abp1, hits give low values 0.989 | locus YDL005C, strain med2, hits give low values 0.977 | locus YDL040C, strain nat1, hits give low values 1.02 | locus YDR001C, strain nth1, hits give low values 1 | locus YDR069C, strain doa4, hits give low values 0.953 | locus YDR137W, strain rgp1, hits give low values 1.09 | locus YDR159W, strain sac3, hits give low values 0.963 | locus YDR195W, strain ref2 0.936 | locus YDR297W, strain sur2, hits give low values 0.988 | locus YDR334W, strain swr1, hits give low values 0.979 | locus YDR335W, strain msn5, hits give low values 0.989 | locus YDR392W, strain spt3, hits give low values 0.966 | locus YEL003W, strain gim4, hits give low values 0.979 | locus YEL037C, strain rad23, hits give low values 0.986 | locus YEL061C, strain CIN8 (second series), hits give low values 0.999 | locus YER015W, strain faa2, hits give low values 1 | locus YER016W, strain bim1, hits give low values 1.02 | locus YER111C, strain swi4, hits give low values 1.03 | locus YER155C, strain BEM2 (second series), hits give low values 0.985 | locus YFR010W, strain ubp6, hits give low values 0.975 | locus YGL167C, strain pmr1, hits give low values 0.992 | locus YGL173C, strain kem1, hits give low values 0.973 | locus YGL227W, strain vid30, hits give low values 0.995 | locus YGL240W, strain doc1, hits give low values 0.983 | locus YGL253W, strain hxk2, hits give low values 0.968 | locus YHR013C, strain ard1, hits give low values 1.01 | locus YHR027C, strain rpn1, hits give low values 1.01 | locus YHR142W, strain chs7, hits give low values 1.02 | locus YJL092W, strain hpr5, hits give low values 0.995 | locus YJL095W, strain BCK1 (second series), hits give low values 1.04 | locus YJL115W, strain asf1, hits give low values 0.98 | locus YJL129C, strain trk1, hits give low values 0.984 | locus YJL154C, strain vps35, hits give low values 0.98 | locus YJL164C, strain tpk1, hits give low values 1.02 | locus YJL166W, strain qcr8, hits give low values 0.989 | locus YJL187C, strain SWE1, hits give low values 1 | locus YKL160W, strain elf1, hits give low values 1.02 | locus YKR026C, strain gcn3, hits give low values 0.977 | locus YKR091W, strain srl3, hits give low values 0.999 | locus YLL001W, strain dnm1, hits give low values 0.947 | locus YLL026W, hits give low values 0.99 | locus YLL041C, strain sdh2, hits give low values 0.991 | locus YLR027C, strain aat2, hits give low values 0.981 | locus YLR221C, strain rsa3, hits give low values 0.971 | locus YLR258W, strain gsy2, hits give low values 1.01 | locus YLR262C, strain YPT6 (second series), hits give low values 0.998 | locus YLR320W, strain mms22, hits give low values 0.993 | locus YLR342W, strain FKS1, hits give low values 0.985 | locus YLR357W, strain rsc2, hits give low values 0.967 | locus YLR370C, strain arc18, hits give low values 0.981 | locus YLR384C, strain iki3, hits give low values 0.965 | locus YML120C, strain ndi1, hits give low values 0.998 | locus YMR058W, strain fet3, hits give low values 0.994 | locus YMR125W, strain sto1, hits give low values 1 | locus YMR129W, hits give low values 0.987 | locus YMR205C, strain PFK2, hits give low values 1.01 | locus YMR231W, strain pep5, hits give low values 0.969 | locus YNL071W, strain lat1, hits give low values 0.998 | locus YNL209W, strain ssb2, hits give low values 1 | locus YNL248C, strain rpa49, hits give low values 0.961 | locus YNL322C, strain KRE1 (second series), hits give low values 1.01 | locus YNR049C, strain mso1, hits give low values 0.989 | locus YOR001W, strain rrp6, hits give low values 0.953 | locus YOR070C, strain gyp1, hits give low values 1.06 | locus YOR080W, strain dia2, hits give low values 0.98 | locus YOR083W, strain WHI5, hits give low values 1.03 | locus YOR106W, strain vam3, hits give low values 1.01 | locus YOR265W, strain rbl2, hits give low values 0.992 | locus YOR270C, strain vph1, hits give low values 0.958 | locus YOR290C, strain snf2, hits give low values 1.12 | locus YPL051W, strain arl3, hits give low values 0.981 | locus YPL078C, strain atp4, hits give low values 1.03 | locus YPL106C, strain sse1, hits give low values 1.01 | locus YPL240C, strain hsp82, hits give low values 0.989
